Activation and Potency data for 21 molecules are collected here from PubChem BioAssay (NCATS).

For test [1], the target named is Cellular tumor antigen p53 (Homo sapiens) (UniProt P04637). Kind of test: Primary qHTS for small molecule compounds that upregulate eGFP-tagged delta133p53alpha (in N-terminal) cells. (AID 2060322). Also: nearly all actives have a fitted effect of over 75% in size. Also: potency is read from the fitted curve at half-maximal effect.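 As to Activation: series mostly up to about 56 µM; 0% = DMSO vehicle and 100% = reference activator.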 To be noted: NCI-H358 eGFP-delta133p53alpha fluorescence, 24 h; activation: stronger effect = higher value. Summed up:
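NCI-H358 cells pre-induced 24 h with 10 ng/ml doxycycline to express N-terminal eGFP-delta133p53alpha, then dosed 24 h at 37C without doxycycline; fixed, Hoechst-stained, GFP intensity by laser scanning cytometry, normalized to DMSO (0%) and 57.5 uM 5-azacytidine (100%).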

In test [2] the target is Aldehyde dehydrogenase, mitochondrial (Homo sapiens) (UniProt P05091). In words: qHTS for Inhibitors of the Aldehyde Dehydrogenase Family (ALDH2) Primary screen (AID 2061308;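 also: plate controls were vehicle for no effect and reference inhibitor for full effect; nearly all actives have a fitted effect of over 55% in size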). (In general: qHTS replaces the single test concentration by a dilution series.)
Test [3] addresses Retinaldehyde dehydrogenase 3 (Homo sapiens) (UniProt P47895). In words: qHTS for Inhibitors of the Aldehyde Dehydrogenase Family (ALDH1A3) Primary screen (AID 2061315).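 Also: plate controls were DMSO vehicle for no effect and reference inhibitor for full effect.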
Test [4] in a line: BET inhibitor-based combinations targeting novel dependencies in MECOM-rearranged (r) AML: OCI-AML3 cell line (AID 2202232). Also: nearly all actives have a fitted effect of over 35% in size. Also: potency is read from the fitted curve at half-maximal effect. The settings on record: Potency: OCI-AML3 viability. Put shortly: (§1)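 Cells were plated at 500 per well and exposed to an 11-point dose series of each drug for 48 hr. Viability was measured by CellTiter-Glo luminescence, normalized to DMSO and empty-well controls, and summarized as AUC and per-cell-line Z-AUC.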

Test [5] is described as follows: BET inhibitor-based combinations targeting novel dependencies in MECOM-rearranged (r) AML: HNT-34 cell line (AID 2202234). Also: nearly all actives have a fitted effect of over 35% in size. Also: potency is read from the fitted curve at half-maximal effect. Put shortly: (§2)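 Activity is given as area under the curve and as Z-AUC, mean-centred within each cell line. It comes from 11-point dose curves normalized to DMSO and empty wells. CellTiter-Glo luminescence was read after 48 hr drug exposure of 500 cells/well.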

Test [6] in a line: BET inhibitor-based combinations targeting novel dependencies in MECOM-rearranged (r) AML: AML-191 cell line (AID 2202236; also: nearly all actives have a fitted effect of over 35% in size; also: potency is read from the fitted curve at half-maximal effect). Put shortly: as §1
A short description of test [7]: BET inhibitor-based combinations targeting novel dependencies in MECOM-rearranged (r) AML: AML-194 cell line (AID 2202237; also: nearly all actives have a fitted effect of over 40% in size; also: potency is read from the fitted curve at half-maximal effect). Summed up: as §1
Test [8] can be described thus: BET inhibitor-based combinations targeting novel dependencies in MECOM-rearranged (r) AML: MV-4-11 cell line (AID 2202233). Also: nearly all actives have a fitted effect of over 45% in size. Also: potency is read from the fitted curve at half-maximal effect. Summed up:
as §2

Test [9] is described as follows: BET inhibitor-based combinations targeting novel dependencies in MECOM-rearranged (r) AML: UCSD-AML1 cell line (AID 2202235). Also: nearly all actives have a fitted effect of over 40% in size. Also: potency is read from the fitted curve at half-maximal effect. Summed up:
as §2

The structures appear in SMILES notation. Values joined by “and” are separate entries in the source; they are usually repeats but may differ in a detail not shown here. Equal entries are not always repeated. Results filed as inconclusive are left out. Unmarked numbers belong to inactive results. Active and inactive are the calls of the source. Calls follow the shape of the dose curve; as a rule, active = well fitted curve in the direction sought with a large enough effect; inconclusive = small, poorly fitted or top-dose-only effect, or another doubt; inactive = no such curve, though single readings can be large; an effect the other way counts as inactive or inconclusive.

Sequence of Cellular tumor antigen p53 (Homo sapiens) (P04637 whole entry, looked up): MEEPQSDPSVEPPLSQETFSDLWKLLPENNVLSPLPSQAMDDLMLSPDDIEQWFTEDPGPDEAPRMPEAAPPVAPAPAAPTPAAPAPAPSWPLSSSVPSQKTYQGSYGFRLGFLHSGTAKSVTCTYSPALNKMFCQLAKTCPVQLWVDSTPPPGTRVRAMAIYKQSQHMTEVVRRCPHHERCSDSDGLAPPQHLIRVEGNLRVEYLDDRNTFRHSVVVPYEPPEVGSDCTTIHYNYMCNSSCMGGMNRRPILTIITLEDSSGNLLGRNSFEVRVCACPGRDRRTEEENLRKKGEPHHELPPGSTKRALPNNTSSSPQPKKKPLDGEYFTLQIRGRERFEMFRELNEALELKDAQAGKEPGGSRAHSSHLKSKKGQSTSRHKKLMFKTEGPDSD

On to `CNC(=O)c1cc(Oc2ccc(NC(=O)Nc3ccc(Cl)c(C(F)(F)F)c3)c(F)c2)ccn1`, for which the activation in test [1] is 8.41%. The Potency entry in [2] and in [3] was “inactive” each time. The figures for the Potency in [4], in [5] and in test [6] were 2.63 µM (active), 10.5 µM (active) and 9.34 µM (active), respectively.
With `CNc1nc(Nc2ccc(C(=O)N3CCOCC3)cc2OC)ncc1Cl`, the activation in test [1] is -0.44% and -2.68%. For the same molecule, the Potency entry in test [2], in test [3], in test [4], in test [6] and in test [7] was “inactive” in each case.
For `Nc1ncnc2c1c(-c1cccc(OCc3ccccc3)c1)cn2C1CC(CN2CCCC2)C1` (stereo unspecified), the activation in test [1] is 31.8%. In addition, the Potency entry in [2] and in test [3] was “inactive” in each case. For the same molecule, the Potency in test [8] is 2.63 µM (active); in test [5], 18.6 µM (active); in test [6] it was 20.9 µM (active).
For the molecule `COc1cc2c(cc1OC)CN(CCc1ccc(NC(=O)c3cc(OC)c(OC)cc3NC(=O)c3cnc4ccccc4c3)cc1)CC2`, the activation in test [1] is 1.67%. Moreover, the Potency result in [2], in test [3], in test [8], in test [5], in test [9] and in test [6] was “inactive” in each case. Besides, the Potency entry in test [7] is “inactive”.
In the case of `CCn1c(=O)c(-c2ccn[nH]2)cc2c(C)nc(N)nc21`, the activation in test [1] was 4.46%. The Potency entry in [2] and in [3] was “inactive” in each case. For the same molecule, the Potency was 5.25 µM (active) in test [8] and 0.59 µM (active) in [9].
As for `NS(=O)(=O)c1ccc(Nc2nc(OCC3CCCCC3)c3[nH]cnc3n2)cc1`, the activation in [1] was -24.8%. For the same molecule, the Potency entry in test [2] and in test [3] was “inactive” in each case. The Potency in test [8] is 3.32 µM (active); in [9], 10.5 µM (active).
Consider `NC1CCC(N[C@@H]2C[C@H]2c2ccccc2)CC1` (stereo partly specified), for which, in test [1], the activation was 3.67% and 27.6%. Further, the Potency result in [2], in test [3], in test [6] and in test [7] was “inactive” throughout. Moreover, the Potency in test [9] was 0.0019 µM (active).
As for `CS(=O)(=O)N1CCN(Cc2cc3nc(-c4cccc5[nH]ncc45)nc(N4CCOCC4)c3s2)CC1`, in test [1], the activation was -25.9%. The Potency result in test [2] and in test [3] was “inactive” in each case. Besides, the figures for the Potency in test [8] and in test [9] were 2.09 µM (active) and 0.468 µM (active), respectively.
Regarding `N#CC[C@H](C1CCCC1)n1cc(-c2ncnc3[nH]ccc23)cn1`, the activation in [1] is 7.18% and -12.3%. The Potency entry in [2] and in test [3] was “inactive” throughout. Further, the Potency in test [6] is 5.9 µM (active).
On to `CN(C)CCCNC(=O)c1ccc(-c2cc(O)c3ncccc3c2)cc1`, for which the activation in [1] is -8.46% and -17.9%. Also, the Potency entry in test [2] and in test [3] was “inactive” in each case. In test [9], the Potency was 18.6 µM (active).
As for `Cc1ccc(Nc2nccc(N(C)c3ccc4c(C)n(C)nc4c3)n2)cc1S(N)(=O)=O`, in [1], the activation is 13% and -7.12% and -16.1%. Also, the Potency result in [2] and in test [3] was “inactive” in each case. For the same molecule, the Potency in test [5] was 6.61 µM (active); in test [9], 18.6 µM (active); in test [6] it was 18.6 µM (active); in test [7] it was 18.6 µM (active).
Consider `C[C@@H](N)c1ccc(C(=O)Nc2ccnc3[nH]ccc23)cc1`, for which, in test [1], the activation is 21.5%. In addition, the Potency result in [2] and in test [3] was “inactive” in each case. The Potency in test [8] was 3.72 µM (active); in test [9] it was 18.6 µM (active); in [6], 16.6 µM (active); in test [7], 14.8 µM (active).
As for `COc1cc2ncnc(-n3nc(-c4ccccn4)nc3N)c2cc1OC`, in [1], the activation was 13.4%. Besides, the Potency entry in test [2] and in [3] was “inactive” throughout. The Potency was 1.48 µM (active) in test [8], 4.17 µM (active) in test [6] and 6.61 µM (active) in [7].
Regarding `O=C(O)c1ccc(CCCc2ccc(OCCc3ccc(F)cc3)cc2)o1`, in test [1], the activation was -3.57%. Moreover, the Potency entry in test [2], in test [3], in test [5], in [6] and in [7] was “inactive” throughout.
As for `CN(C)C(=O)c1cc2cnc(Nc3ccc(N4CCNCC4)cn3)nc2n1C1CCCC1`, in test [1], the activation is 15.2%. Moreover, the Potency entry in [2], in test [3], in [5], in [9], in [6] and in test [7] was “inactive” in each case.
In the case of `COc1cc(N2CCC(N3CCN(C)CC3)CC2)ccc1Nc1ncnc(Nc2ccccc2S(=O)(=O)C(C)C)n1`, the Potency in [1] is 24.3 µM (active) and 26.9 µM (active); in test [5], 9.34 µM (active); in test [6], 18.6 µM (active); in [7] it was 10.5 µM (active). In addition, the Potency result in [2] and in test [3] was “inactive” each time.
Turning to `CN1CCN(c2ccc(-c3cccc(CN4CCOCC4)c3)cc2NC(=O)c2c[nH]c(=O)cc2C(F)(F)F)CC1`, the activation in test [1] is -14.5%. Also, the Potency entry in test [2], in [3], in [5], in test [9], in test [6] and in test [7] was “inactive” each time. Further, in test [8], the Potency was 12.9 µM (active).
In the case of `CS(=O)(=O)c1ccc(-c2cnc(N)c(C(=O)Nc3ccccc3)n2)cc1`, the activation in test [1] is -13%. The Potency result in [2] and in test [3] was “inactive” in each case. Further, the Potency is 7.42 µM (active) in [8] and 4.68 µM (active) in [6].
Take `N#Cc1c(C2CCNCC2)cc(-c2c(O)cccc2OCC2CC2)nc1N`: the activation in test [1] was -1.56%. Moreover, the Potency entry in [2] and in test [3] was “inactive” each time. In addition, the values for the Potency in test [9], in test [6] and in [7] were 16.6 µM (active), 26.3 µM (active) and 16.6 µM (active), respectively.
Take `CC(C)(CNC(=O)c1cccc(-c2noc(C(F)(F)F)n2)c1)c1coc(-c2ccccc2)n1`: the activation in test [1] was -0.477%. Further, the Potency entry in test [2], in test [3] and in [9] was “inactive” each time. Also, the Potency in test [8] was 23.5 µM (active); in test [6], 11.8 µM (active).
Regarding `CC(C)Nc1cc(C(F)(F)F)cc2nc(NC(=O)c3cccnc3)nn12`, the activation in test [1] is -46.7% and -1.43%. Further, the Potency result in test [2], in test [3], in test [8], in test [9], in [6] and in test [7] was “inactive” each time.
